Experimental data as given in PubChem BioAssay AID1159580 (chemical genetic matrix, 2015).
“And” between values parts separate entries of the source, which are not always exact repeats. Equal entries are not always repeated. Out of some 5,500 compounds screened, about 2,000 (36%) were called active. Not shown: some 18% with an inconclusive outcome. No stated cut-off is given here; in the data, active means normalized growth mostly below about 0.91 (no sharp cut-off); inconclusive means no clear call, values can overlap the other calls; inactive means mostly above about 0.92. The list shows a part of the results.

Assay: chemical genetic growth profiling, strain panel (AID 1159580);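 further: tested at 20 µM; growth read once vehicle control cultures reached saturation at 30 °C; 1 = growth at the plate median or of vehicle wells; lower values mean less growth of the strain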
Conditions: S. cerevisiae deletion strains, growth OD

Measured: normalized growth

CC(C)(C)CC(C)(C)c1ccc(O)c(Cc2ccc(Cl)cc2Cl)c1
inactive: locus YAL021C, strain ccr4, active compounds read low 1 | locus YAL026C, strain drs2, active compounds read low 1.03 | locus YAL030W, strain snc1, active compounds read low 1.01 | locus YBL061C, strain skt5, active compounds read low 1.01 | locus YBR009C, strain hhf1, active compounds read low 0.995 | locus YBR021W, strain FUR4, active compounds read low 0.993 | locus YBR023C, strain chs3, active compounds read low 1.02 | locus YBR171W, strain sec66, active compounds read low 1.02 | locus YBR229C, strain ROT2, active compounds read low 1.01 | locus YBR231C, strain swc5, active compounds read low 1.01 | locus YBR279W, strain paf1, active compounds read low 1.02 | locus YCL011C, strain gbp2, active compounds read low 1.01 | locus YCL016C, strain dcc1, active compounds read low 1.01 | locus YCL029C, strain bik1, active compounds read low 1.02 | locus YCL061C, strain MRC1, active compounds read low 1.02 | locus YCL069W, strain vba3, active compounds read low 1.03 | locus YCR088W, strain abp1, active compounds read low 1.02 | locus YDL005C, strain med2, active compounds read low 1.03 | locus YDL035C, strain GPR1, active compounds read low 1.01 | locus YDL040C, strain nat1, active compounds read low 1 | locus YDL074C, strain BRE1, active compounds read low 1.01 | locus YDL101C, strain DUN1, active compounds read low 1 | locus YDL134C, strain PPH21, active compounds read low 1 | locus YDL185W, strain tfp1, active compounds read low 1.01 | locus YDL192W, strain arf1, active compounds read low 1.01 | locus YDR001C, strain nth1, active compounds read low 1.02 | locus YDR069C, strain doa4, active compounds read low 1.02 | locus YDR101C, strain arx1, active compounds read low 0.997 | locus YDR137W, strain rgp1, active compounds read low 1.03 | locus YDR159W, strain sac3, active compounds read low 1.02 | locus YDR162C, strain NBP2, active compounds read low 1 | locus YDR195W, strain ref2 1.08 | locus YDR297W, strain sur2, active compounds read low 1.01 | locus YDR318W, strain mcm21, active compounds read low 1.01 | locus YDR334W, strain swr1, active compounds read low 1.04 | locus YDR335W, strain msn5, active compounds read low 1.04 | locus YDR388W, active compounds read low 1.01 | locus YDR392W, strain spt3, active compounds read low 0.894 | locus YDR502C, strain sam2, active compounds read low 1.02 | locus YEL003W, strain gim4, active compounds read low 1.02 | locus YEL037C, strain rad23, active compounds read low 1.02 | locus YEL061C, strain CIN8 (second series), active compounds read low 1.03 | locus YEL061C, strain CIN8, active compounds read low 1 | locus YER015W, strain faa2, active compounds read low 1.01 | locus YER016W, strain bim1, active compounds read low 1.03 | locus YER110C, active compounds read low 1.02 | locus YER111C, strain swi4, active compounds read low 1.05 | locus YER155C, strain BEM2 (second series), active compounds read low 1.08 | locus YER155C, strain BEM2, active compounds read low 0.998 | locus YER167W, strain BCK2, active compounds read low 1 | locus YFR010W, strain ubp6, active compounds read low 1.02 | locus YGL078C, strain dbp3, active compounds read low 1.02 | locus YGL086W, strain mad1, active compounds read low 1.01 | locus YGL167C, strain pmr1, active compounds read low 1.02 | locus YGL173C, strain kem1, active compounds read low 1.02 | locus YGL227W, strain vid30, active compounds read low 1.02 | locus YGL240W, strain doc1, active compounds read low 1.03 | locus YGL248W, strain PDE1, active compounds read low 1 | locus YGL253W, strain hxk2, active compounds read low 1.03 | locus YGR078C, strain PAC10, active compounds read low 0.997 | locus YGR135W, strain pre9, active compounds read low 1.01 | locus YGR229C, strain SMI1, active compounds read low 0.992 | locus YGR252W, strain gcn5, active compounds read low 1.04 | locus YHR013C, strain ard1, active compounds read low 1.02 | locus YHR027C, strain rpn1, active compounds read low 1.02 | locus YHR030C, strain SLT2, active compounds read low 1 and 1.03 | locus YHR079C, strain IRE1 (second series), active compounds read low 1.01 | locus YHR079C, strain IRE1, active compounds read low 1.05 | locus YHR094C, strain hxt1, active compounds read low 1.01 | locus YHR129C, strain ARP1, active compounds read low 1.01 | locus YHR142W, strain chs7, active compounds read low 1.02 | locus YHR200W, strain rpn10, active compounds read low 1.01 | locus YIL066C, strain RNR3, active compounds read low 1.01 | locus YIL073C, strain SPO22, active compounds read low 1.04 | locus YIL125W, strain kgd1, active compounds read low 1.02 | locus YIR030C, strain dcg1, active compounds read low 1.02 | locus YJL092W, strain hpr5, active compounds read low 1.02 | locus YJL095W, strain BCK1 (second series), active compounds read low 1.01 | locus YJL095W, strain BCK1, active compounds read low 1.01 and 1.04 | locus YJL115W, strain asf1, active compounds read low 1.04 | locus YJL129C, strain trk1, active compounds read low 0.981 | locus YJL134W, strain LCB3, active compounds read low 1.01 | locus YJL154C, strain vps35, active compounds read low 1.02 | locus YJL164C, strain tpk1, active compounds read low 0.994 | locus YJL166W, strain qcr8, active compounds read low 1.02 | locus YJL168C, strain set2, active compounds read low 1.01 | locus YJL187C, strain SWE1 (second series), active compounds read low 1.01 | locus YJL187C, strain SWE1, active compounds read low 1.01 | locus YJR043C, strain POL32, active compounds read low 1.01 | locus YJR066W, strain TOR1, active compounds read low 0.925
